# Test results as given in PubChem BioAssay (NCATS).
# “And” between values parts separate entries of the source, which are not always exact repeats. Equal entries are not always repeated. Records with an inconclusive call do not appear. Where a call stands in place of a potency, no number is given. The source made the active and inactive calls. Unless noted, calls follow the shape of the dose curve; as a rule, active = well fitted curve in the direction sought with a large enough effect; inconclusive = small, poorly fitted or top-dose-only effect, or another doubt; inactive = no such curve, though single readings can be large; an effect the other way counts as inactive or inconclusive.
# What was measured:
# [1] = Cell Viability - SH-SY5Y (AID 544); conditions: SH-SY5Y neuroblastoma cell viability; viability change, negative = cytotoxic: at 92.2 µM (top of the series);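 also: cells exposed to compound for 40 hours; nearly all actives have a fitted effect of over 55% in size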; also: potency is read from the fitted curve at half-maximal effect
# Procedure, shortened: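 SH-SY5Y human neuroblastoma cells (1500/well) incubated 5 h, then compound-treated 40 h at 37 °C in complete medium. Viability read as intracellular ATP by CellTiter-Glo luminescence after 20 min; AC50 from Hill-equation fits of qHTS concentration-response.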
# [2] = Cell Viability - Renal Proximal Tubule (AID 545); conditions: renal proximal tubule cells viability, primary cells of rat origin; activity change, negative = cytotoxicity: at 91.7 µM (top of the series);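 also: cells exposed to compound for 40 hours; nearly all actives have a fitted effect of over 40% in size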
# Procedure, shortened: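 Luminescent ATP signal (CellTiter-Glo) served as the viability read-out after 40 hr compound exposure of freshly isolated rat proximal tubule cells at 37 °C. Concentration-dependent ATP loss was fitted with the Hill equation to give AC50.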
# [3] = Cell Viability - LYMP2-001 (AID 921); also: nearly all actives have a fitted effect of over 70% in size; also: potency is read from the fitted curve at half-maximal effect
# Procedure, shortened: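 Steps: seed 2500 lymphoblastoid cells/well; 5 hr, 37 C; add compound; 24 hr, 37 C; CellTiter-Glo reagent, 30 min room temperature; read luminescence. Concentration-response modeled by Hill equation for AC50.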
# [4] = MultiTox-Fluor Cytotoxicity Assay - LYMP1-001 - Live Cells (AID 947)
# [5] = Cell Viability - LYMP2-005 (AID 967); also: potency is read from the fitted curve at half-maximal effect
# Procedure, shortened: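 Acute cytotoxicity is scored as a concentration-dependent drop in intracellular ATP in human lymphoblastoid LYMP2-005 cells after 24 h compound treatment. ATP is quantified by luciferase luminescence, and AC50 is derived by Hill-equation modelling.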
# [6] = Cell Viability - LYMP2-017 (AID 972); also: nearly all actives have a fitted effect of over 55% in size; also: potency is read from the fitted curve at half-maximal effect
# Procedure, shortened: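 LYMP2-017 human lymphoblastoid cells (2500/well) settled 5 hr at 37 C, then exposed to compound 24 hr at 37 C in complete medium. Viability taken as intracellular ATP by CellTiter-Glo luminescence after 30 min at RT; AC50 from Hill fits.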
# [7] = Cell Viability - LYMP2-019 (AID 973); also: nearly all actives have a fitted effect of over 55% in size; also: potency is read from the fitted curve at half-maximal effect
# Procedure, shortened: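 Human lymphoblastoid LYMP2-019 cells (2500/well) preincubated 5 h at 37 C, then treated 24 h at 37 C in complete medium. Viability by CellTiter-Glo ATP luminescence after 30 min at room temperature; AC50 from Hill fits.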
# [8] = Cell Viability - LYMP2-021 (AID 974);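 also: compound exposure lasts 24 hours at 37 °C; nearly all actives have a fitted effect of over 55% in size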
# Procedure, shortened: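 Human lymphoblastoid LYMP2-021 cells, 2500/well in complete medium, treated 24 hours at 37 C. Intracellular ATP by CellTiter-Glo luminescence (30 min, RT); AC50 from Hill fits of concentration-response.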
# [9] = Cell Viability - LYMP2-006 (AID 978); also: nearly all actives have a fitted effect of over 60% in size
# Procedure, shortened: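 Cells are seeded at 2500 per well and rested 5 hr at 37 C. Compounds are added across a concentration series for 24 hr at 37 C, after which ATP is quantified by luciferase luminescence.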
# [10] = Cell Viability - LYMP2-010 (AID 981); also: nearly all actives have a fitted effect of over 55% in size; also: potency is read from the fitted curve at half-maximal effect
# Procedure, shortened: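 Human lymphoblastoid LYMP2-010 cells (2500/well) treated 24 h at 37 C in complete medium; viability read as intracellular ATP by CellTiter-Glo luminescence. AC50 from Hill fits of concentration-response data; tetraoctylammonium bromide positive control.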
# [11] = Cell Viability - LYMP2-012 (AID 982)
# [12] = Cell Viability - LYMP2-024 (AID 988); also: nearly all actives have a fitted effect of over 60% in size; also: potency is read from the fitted curve at half-maximal effect
# Procedure, shortened: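 Human lymphoblastoid LYMP2-024 cells (2500/well) rested 5 hr, then treated with compound for 24 hr at 37 C in complete medium. Viability was measured as intracellular ATP by CellTiter-Glo luminescence. AC50 values came from Hill-equation fits.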
# [13] = qHTS assay for small molecule agonists of retinoid X receptor alpha signaling (AID 588544; calls by dose curve); conditions: HEK293T RXRa-UAS-bla, beta-lactamase reporter, 18 h; 530 nm emission
# [14] = biological target: Retinoic acid receptor RXR-alpha (Homo sapiens) (UniProt P19793); assay: as above
# [15] = qHTS assay for small molecule activators of the p53 signaling pathway (AID 651743; active = well fitted activation curve with a large enough effect in the signal ratio, not every such curve was filed as active; the % refers to the signal ratio); conditions: HCT-116 p53RE-bla, beta-lactamase FRET ratio, 16 h; activation: stronger effect = higher value
# Procedure, shortened: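 Read-out is fluorescence intensity from the LiveBLAzer B/G FRET substrate, added for 2 hours at room temperature after HCT-116 p53RE-bla cells had been incubated with compounds for 16 hours at 37 C.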
# [16] = qHTS assay for small molecule disruptors of the mitochondrial membrane potential - 1 hr assay (AID 651754; calls by dose curve; also: nearly all actives have a fitted effect of over 35% in size; also: potency is read from the fitted curve at half-maximal effect)
# Procedure, shortened: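 HepG2 cells, attached overnight, were exposed to compound for 1 hr at 37C, then stained 30 min with a potentiometric dye. Ratio of red aggregate (590nm) to green monomer (535nm) fluorescence reports membrane potential; collapse shifts signal toward green.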
# [17] = qHTS assay for small molecule disruptors of the mitochondrial membrane potential - 5 hr assay (AID 651755; calls by dose curve; also: nearly all actives have a fitted effect of over 40% in size; also: potency is read from the fitted curve at half-maximal effect)
# Procedure, shortened: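 HepG2, 2,000 cells/well, overnight attach; cpd or DMSO 5 hr, 37C/5% CO2; Mito-MPS 30 min 37C; fluor 490/535 + 540/590 nm.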
# [18] = qHTS assay for small molecule agonists of the antioxidant response element (ARE) signaling pathway measured by Nrf2-dependant transcriptional activity (AID 720636; active = well fitted curve in the direction sought with a large enough effect in the repeat runs; an effect the other way counts as inactive or inconclusive; also: potency is read from the fitted curve at half-maximal effect;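 as to activation: HepG2 cells with an ARE-driven luciferase reporter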)
# Procedure, shortened: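 Cells: ARE-luc HepG2 with Nrf2-responsive luciferase. Medium contained 1% dialyzed FBS. Compound exposure lasted 16 hr at 37 C and 5% CO2, followed by ONE-Glo luciferase detection.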
# [19] = biological target: Glucocorticoid receptor (Homo sapiens) (UniProt P04150); assay: qHTS assay for small molecule agonists of glucocorticoid receptor signaling (AID 588532; active = well fitted curve in the direction sought with a large enough effect in the signal ratio, with a control signal flat; the % refers to the signal ratio); conditions: HeLa MMTV-bla, beta-lactamase ratio, agonist, 18 h; stronger effect = higher value; percent of dexamethasone control, DMSO zero
# Procedure, shortened: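 Agonist-mode qHTS: GRE-driven beta-lactamase in HeLa cells exposed 18 h to titrated compounds (up to 92 uM), then CCF4 ratio read after 2 h at RT; Hill-fitted EC50, efficacy relative to 0.1 uM dexamethasone.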
# [20] = biological target: Thyroid hormone receptor beta (Homo sapiens) (UniProt P10828); assay: qHTS assay for small molecule agonists of thyroid hormone receptor beta signaling (AID 588545; calls by dose curve)
# Procedure, shortened: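 Stimulation of a TR-driven beta-lactamase reporter was quantified in GripTite HEK 293 cells. Compound series ran for 18 hrs; curves were normalized to T3 and DMSO controls and fitted to yield EC50.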
# Chain of Retinoic acid receptor RXR-alpha (Homo sapiens) (P19793 whole entry, looked up): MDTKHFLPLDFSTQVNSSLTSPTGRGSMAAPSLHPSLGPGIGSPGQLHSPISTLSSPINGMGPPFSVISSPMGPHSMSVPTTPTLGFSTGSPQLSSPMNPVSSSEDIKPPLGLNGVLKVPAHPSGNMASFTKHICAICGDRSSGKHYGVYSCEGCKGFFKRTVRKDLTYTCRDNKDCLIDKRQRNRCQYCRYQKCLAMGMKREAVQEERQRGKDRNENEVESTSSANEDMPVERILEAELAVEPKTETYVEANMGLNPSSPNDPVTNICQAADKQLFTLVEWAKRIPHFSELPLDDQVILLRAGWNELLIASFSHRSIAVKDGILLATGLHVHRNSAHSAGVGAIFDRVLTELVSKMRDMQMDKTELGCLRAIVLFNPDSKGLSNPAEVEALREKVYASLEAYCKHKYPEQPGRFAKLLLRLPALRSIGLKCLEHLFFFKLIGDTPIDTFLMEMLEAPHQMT
# Chain of Thyroid hormone receptor beta (Homo sapiens) (P10828 whole entry, looked up): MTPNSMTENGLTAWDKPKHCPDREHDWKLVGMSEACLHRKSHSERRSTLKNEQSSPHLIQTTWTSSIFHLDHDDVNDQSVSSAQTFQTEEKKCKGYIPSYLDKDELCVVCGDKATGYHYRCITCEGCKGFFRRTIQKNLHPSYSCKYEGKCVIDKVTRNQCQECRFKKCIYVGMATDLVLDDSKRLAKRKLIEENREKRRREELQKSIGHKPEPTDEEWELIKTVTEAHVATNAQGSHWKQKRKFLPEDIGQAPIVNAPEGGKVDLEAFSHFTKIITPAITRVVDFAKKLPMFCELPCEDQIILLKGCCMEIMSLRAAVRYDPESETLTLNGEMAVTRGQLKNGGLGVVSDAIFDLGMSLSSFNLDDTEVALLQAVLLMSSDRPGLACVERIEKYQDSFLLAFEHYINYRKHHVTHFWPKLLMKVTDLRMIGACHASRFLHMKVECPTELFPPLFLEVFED
# Chain of Glucocorticoid receptor (Homo sapiens) (P04150 whole entry, looked up): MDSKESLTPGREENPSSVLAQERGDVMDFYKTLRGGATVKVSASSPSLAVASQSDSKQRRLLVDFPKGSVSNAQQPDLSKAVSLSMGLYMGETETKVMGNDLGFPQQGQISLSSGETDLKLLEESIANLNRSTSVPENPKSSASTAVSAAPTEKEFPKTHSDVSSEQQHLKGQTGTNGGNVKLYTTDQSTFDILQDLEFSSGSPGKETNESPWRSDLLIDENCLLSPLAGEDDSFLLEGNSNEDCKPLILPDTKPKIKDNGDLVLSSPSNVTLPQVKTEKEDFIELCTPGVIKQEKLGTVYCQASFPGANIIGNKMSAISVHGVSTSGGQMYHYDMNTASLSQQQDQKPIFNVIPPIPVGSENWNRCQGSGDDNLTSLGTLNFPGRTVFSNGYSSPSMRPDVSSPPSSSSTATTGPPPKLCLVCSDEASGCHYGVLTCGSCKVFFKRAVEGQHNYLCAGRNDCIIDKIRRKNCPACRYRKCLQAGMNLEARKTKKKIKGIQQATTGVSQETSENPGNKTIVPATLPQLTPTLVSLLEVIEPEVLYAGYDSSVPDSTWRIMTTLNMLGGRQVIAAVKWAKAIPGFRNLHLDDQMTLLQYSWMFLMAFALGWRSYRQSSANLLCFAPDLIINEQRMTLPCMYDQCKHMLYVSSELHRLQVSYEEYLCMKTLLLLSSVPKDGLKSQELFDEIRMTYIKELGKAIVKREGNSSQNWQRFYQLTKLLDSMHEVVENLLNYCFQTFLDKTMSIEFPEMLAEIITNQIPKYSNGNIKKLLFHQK
SMILES,Potency [1],Potency [2],Potency [3],Potency [4],Potency [5],Potency [6],Potency [7],Potency [8],Potency [9],Potency [10],Potency [11],Potency [12],max response [13],Potency [14],activation [15],Potency [16],Potency [17],Potency [18],activation [19],Potency [20]
CCNC(=S)NCC,inactive,inactive,inactive,inactive,inactive,inactive,inactive,inactive,inactive,inactive,inactive,inactive,-2.72%,inactive,-0.196% (inactive),inactive,inactive,inactive,–,–
C=C(C#N)C(=O)OCC,inactive,inactive,inactive,inactive,inactive,inactive,inactive,inactive,–,inactive,inactive,inactive,6.28%,inactive,2.02% (inactive),inactive,inactive,inactive,-0.945% (inactive),inactive
CCCCC(CC)COC(=O)COc1ccc(Cl)cc1Cl (stereo not drawn),inactive,inactive,inactive,inactive,–,inactive,inactive,inactive,inactive,inactive,inactive,inactive,5.67% and -6.26%,inactive,-1.29% (inactive) and -1.26% (inactive),inactive,inactive,inactive,-3.61% (inactive) and -5.37% (inactive),inactive
Cc1ccc2ccc3cccc4ccc1c2c34,inactive,inactive,inactive,inactive,inactive,inactive,inactive,inactive,inactive,inactive,inactive,inactive,-15.6%,inactive,–,–,–,–,-3.78% (inactive),inactive
Cc1ccc(O)c(N)c1,20 µM (active),inactive,50.1 µM (active),inactive,50.1 µM (active),50.1 µM (active),39.8 µM (active),–,–,39.8 µM (active),–,39.8 µM (active),23.6%,inactive,2.36% (inactive),29.8 µM (active),33.5 µM (active),42.2 µM (active),4.97% (inactive),inactive
O=[N+]([O-])c1cc(Cl)c(Cl)c(Cl)c1Cl,31.6 µM (active),inactive,inactive,–,inactive,–,–,–,–,–,inactive,–,–,–,0.035% (inactive),inactive,inactive,37.6 µM (active),0.473% (inactive),inactive
NC(=O)Nc1nc2ccccc2[nH]1,inactive,inactive,inactive,inactive,inactive,inactive,inactive,inactive,inactive,inactive,inactive,inactive,-1.01%,inactive,-0.426% (inactive),inactive,inactive,inactive,–,–
